# Laboratory results as given in PubChem BioAssay (NCATS).
# Values joined by “and” are separate entries in the source; they are usually repeats but may differ in a detail not shown here. Equal values may be shown once. Records with an inconclusive call do not appear. Where a call stands in place of a potency, no number is given. The source holds several records for some structures; these can differ, active in one and inactive in another. Active and inactive are the calls of the source. Unless noted, the call rests on the fitted dose curve; in most records, active means well fitted curve in the direction sought with a large enough effect; inconclusive means small, poorly fitted or top-dose-only effect, or another doubt; inactive means no such curve, though single readings can be large; an effect the other way counts as inactive or inconclusive.
# What was measured:
# [1] = target: Cytochrome P450 1A2 (Homo sapiens) (UniProt P05177); experiment: p450-cyp1a2 (AID 410; calls by dose curve; further: potency means the concentration at half of the fitted maximal effect)
# How it was run: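 20nM CYP1A2, 100uM Luciferin-ME (=Km), 100mM KPO4; cpd 10 min RT; +NADPH regen, 60 min RT; stop/detect 20 min; luminescence. Normalized to furafylline 57 uM = full inhibition.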
# [2] = target: Cytochrome P450 2C9 (Homo sapiens) (UniProt P11712); experiment: qHTS Assay for Inhibitors and Substrates of Cytochrome P450 2C9 (AID 883); further: nearly all actives have a fitted effect of over 60% in size; further: potency means the concentration at half of the fitted maximal effect
# How it was run: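 A luminogenic readout tracked human CYP2C9 (10nM) converting deoxyluciferin (100uM, at KM) in 25mM KPO4 during 60 min at 37C with regenerated NADPH. Values normalized to 57uM sulphaphenazole as complete inhibition.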
# [3] = target: Cytochrome P450 3A4 (Homo sapiens) (UniProt P08684); experiment: qHTS Assay for Inhibitors and Substrates of Cytochrome P450 3A4 (AID 884); further: nearly all actives have a fitted effect of over 50% in size; further: potency means the concentration at half of the fitted maximal effect
# How it was run: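 Luminescent readout of luciferin produced by CYP3A4 (20 nM) dealkylation of Luciferin-PPXE, 25 uM (its KM). NADPH-driven reaction ran 60 min at RT after 10 min compound preincubation; data scaled to 57 uM ketoconazole as 100% inhibition.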
# [4] = target: Cytochrome P450 2D6 (Homo sapiens) (UniProt P10635); experiment: qHTS Assay for Inhibitors and Substrates of Cytochrome P450 2D6 (AID 891); further: nearly all actives have a fitted effect of over 60% in size; further: potency means the concentration at half of the fitted maximal effect;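 on activity change, negative = inhibition: luciferin methyl ether substrate demethylated by CYP2D6 with NADPH regeneration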
# How it was run: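 Luminescent read-out of luciferin formed by 5 nM human CYP2D6 demethylating 30 uM Luciferin-ME EGE (Km level) over 60 min at room temperature after NADPH regeneration addition. Data normalized to full inhibition by 1.43 uM quinidine.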
# [5] = target: Glucocorticoid receptor (Homo sapiens) (UniProt P04150); experiment: GR-GFP Redistribution (AID 450;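 active means compounds whose dose series gives a full or clear partial fitted curve of increased nuclear translocation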; further: potency means the concentration at half of the fitted maximal effect); conditions: U2OS GR-GFP nuclear translocation, laser cytometry, 2 h
# [6] = target: Cytochrome P450 3A4 (Homo sapiens) (UniProt P08684); experiment: qHTS Assay for Activators of Cytochrome P450 3A4 (AID 885); further: nearly all actives have a fitted effect of over 65% in size
# How it was run: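 Using 20nM recombinant human CYP3A4 in potassium phosphate (200mM), substrate Luciferin-PPXE at 25uM, luminescent luciferin detection followed a 60-min RT NADPH reaction; data scaled to 57 uM ketoconazole.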
# [7] = S16 Schwann cell PMP22 intronic element firefly luciferase assay (AID 624032); further: nearly all actives have a fitted effect of over 30% in size
# How it was run: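 Rat S16 Schwann cells stably carrying a PMP22 intronic element-driven Fluc reporter were seeded overnight, then exposed to compounds for 24 h at 37 °C. Luminescence was normalized to PTC124 (positive control) and DMSO (0% activity).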
# 7G8 = experiment: qHTS profiling for inhibitors of Plasmodium falciparum proliferation (AID 504749); further: nearly all actives have a fitted effect of over 60% in size; further: potency means the concentration at half of the fitted maximal effect; conditions: P. falciparum in erythrocytes, SYBR Green DNA, 72 h; series mostly up to 12.8 µM
# How it was run: (§1)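 Fluorescence of SYBR Green-bound parasite DNA, read at 485/535 nm, served as the growth measure. Infected erythrocytes were cultured with compound 72 h; artemisinin (0.29 uM) and DMSO wells defined the normalization range.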
# ATS95 = experiment: as above; conditions: P. falciparum in erythrocytes, SYBR Green DNA, 72 h; series mostly up to 12.8 µM
# How it was run: as §1
# CP203 = experiment: as above; conditions: P. falciparum in erythrocytes, SYBR Green DNA, 72 h; series mostly up to 12.8 µM
# How it was run: as §1
# CP215 = experiment: as above; conditions: P. falciparum in erythrocytes, SYBR Green DNA, 72 h; series mostly up to 12.8 µM
# How it was run: as §1
# CP260 = experiment: as above; conditions: P. falciparum in erythrocytes, SYBR Green DNA, 72 h; series mostly up to 12.8 µM
# How it was run: as §1
# CP266 = experiment: as above; conditions: P. falciparum in erythrocytes, SYBR Green DNA, 72 h; series mostly up to 12.8 µM
# How it was run: as §1
# ICS = experiment: as above; conditions: P. falciparum in erythrocytes, SYBR Green DNA, 72 h; series mostly up to 12.8 µM
# How it was run: as §1
# P94_40 = experiment: as above; conditions: P. falciparum in erythrocytes, SYBR Green DNA, 72 h; series mostly up to 12.8 µM
# How it was run: as §1
# W2 = experiment: as above; conditions: P. falciparum in erythrocytes, SYBR Green DNA, 72 h; series mostly up to 12.8 µM
# How it was run: as §1
# [8] = Confirmation and Secondary Assay for Modulators of Hemoglobin Beta Chain Splicing at IVS2 654 locus (AID 910);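 further: per-well total GFP intensity by laser scanning cytometry after 2-day treatment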
# How it was run: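 HeLa cells stably carrying EGFP interrupted by mutant beta-globin IVS2-654 intron (CMV-driven) were treated with compound for 2 days at 37C; corrected splicing was scored as total peak GFP intensity per well (488 nm excitation, 500-520 nm emission).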
# [9] = Confirmation and Secondary Assay for Modulators of Hemoglobin Beta Chain Splicing at IVS2 705 locus (AID 930);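 further: HeLa cells stably expressing the EGFP-705 splicing reporter; GFP fluorescence per well restored by corrected splicing of the IVS2-705 intron in EGFP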
# How it was run: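 HeLa EGFP-705 reporter; 500 cells/well, o/n 37C 5% CO2; cpd 2 d; 488 ex/500-520 em laser scan; total peak GFP intensity/well. Ref: 500 nM […] antisense PNA.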
# [10] = target: ATP-dependent 6-phosphofructokinase (Trypanosoma brucei brucei) (UniProt O15648); experiment: qHTS Assay to Find Inhibitors of T. brucei phosphofructokinase: hit validation (AID 492961);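 further: luminescence reports ADP formed as PFK phosphorylates fructose-6-phosphate with ATP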
# How it was run: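 Percent activity derived from corrected luminescence, normalized between 0x and 1x enzyme controls, then fitted to concentration-response curves. Conditions: 1.25 nM PFK, 0.1 mM ATP, 0.5 mM F6P, 45 min RT.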
# Sequence of Cytochrome P450 1A2 (Homo sapiens) (P05177 whole entry, looked up): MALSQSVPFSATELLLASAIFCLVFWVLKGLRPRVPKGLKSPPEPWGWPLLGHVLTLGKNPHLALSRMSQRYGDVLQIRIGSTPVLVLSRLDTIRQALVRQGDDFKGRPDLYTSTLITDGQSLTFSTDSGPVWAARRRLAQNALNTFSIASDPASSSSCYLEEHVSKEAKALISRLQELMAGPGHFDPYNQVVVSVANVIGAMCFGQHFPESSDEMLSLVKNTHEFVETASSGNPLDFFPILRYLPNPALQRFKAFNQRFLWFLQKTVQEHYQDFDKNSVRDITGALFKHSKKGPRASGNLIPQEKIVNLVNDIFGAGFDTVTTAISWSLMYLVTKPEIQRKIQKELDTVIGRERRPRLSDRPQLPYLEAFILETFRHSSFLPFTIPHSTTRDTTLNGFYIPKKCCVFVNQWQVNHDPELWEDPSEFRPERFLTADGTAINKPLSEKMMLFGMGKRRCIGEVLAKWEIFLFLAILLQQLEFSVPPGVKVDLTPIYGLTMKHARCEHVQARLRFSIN
# Sequence of Cytochrome P450 2C9 (Homo sapiens) (P11712 whole entry, looked up): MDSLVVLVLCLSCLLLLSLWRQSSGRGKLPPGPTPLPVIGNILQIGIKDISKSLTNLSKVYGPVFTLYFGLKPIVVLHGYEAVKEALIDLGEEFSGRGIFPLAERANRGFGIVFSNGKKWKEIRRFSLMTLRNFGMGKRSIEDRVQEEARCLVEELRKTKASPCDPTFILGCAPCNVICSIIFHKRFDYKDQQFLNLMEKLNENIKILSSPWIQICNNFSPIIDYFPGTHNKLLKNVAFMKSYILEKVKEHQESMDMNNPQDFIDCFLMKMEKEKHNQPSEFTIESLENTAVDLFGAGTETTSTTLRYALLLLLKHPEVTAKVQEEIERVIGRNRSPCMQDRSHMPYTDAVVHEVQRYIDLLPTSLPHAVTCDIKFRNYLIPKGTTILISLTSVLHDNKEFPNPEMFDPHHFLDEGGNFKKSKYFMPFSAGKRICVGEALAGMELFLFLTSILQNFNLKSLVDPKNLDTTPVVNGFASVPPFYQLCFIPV
# Sequence of Cytochrome P450 2D6 (Homo sapiens) (P10635 whole entry, looked up): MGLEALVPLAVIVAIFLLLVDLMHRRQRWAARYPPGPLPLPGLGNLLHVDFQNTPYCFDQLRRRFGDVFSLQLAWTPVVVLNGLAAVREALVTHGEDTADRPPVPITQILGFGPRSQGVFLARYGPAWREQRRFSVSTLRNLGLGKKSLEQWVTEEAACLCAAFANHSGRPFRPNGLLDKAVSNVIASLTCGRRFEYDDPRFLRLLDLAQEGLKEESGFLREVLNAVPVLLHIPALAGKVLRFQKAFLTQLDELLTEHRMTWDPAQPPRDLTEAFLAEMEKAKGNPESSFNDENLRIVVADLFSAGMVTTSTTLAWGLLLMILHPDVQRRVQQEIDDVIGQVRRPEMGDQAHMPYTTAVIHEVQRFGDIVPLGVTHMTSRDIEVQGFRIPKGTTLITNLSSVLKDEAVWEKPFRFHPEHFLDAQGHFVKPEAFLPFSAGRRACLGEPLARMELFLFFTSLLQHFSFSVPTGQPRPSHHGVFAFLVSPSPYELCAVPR
# Sequence of Cytochrome P450 3A4 (Homo sapiens) (P08684 whole entry, looked up): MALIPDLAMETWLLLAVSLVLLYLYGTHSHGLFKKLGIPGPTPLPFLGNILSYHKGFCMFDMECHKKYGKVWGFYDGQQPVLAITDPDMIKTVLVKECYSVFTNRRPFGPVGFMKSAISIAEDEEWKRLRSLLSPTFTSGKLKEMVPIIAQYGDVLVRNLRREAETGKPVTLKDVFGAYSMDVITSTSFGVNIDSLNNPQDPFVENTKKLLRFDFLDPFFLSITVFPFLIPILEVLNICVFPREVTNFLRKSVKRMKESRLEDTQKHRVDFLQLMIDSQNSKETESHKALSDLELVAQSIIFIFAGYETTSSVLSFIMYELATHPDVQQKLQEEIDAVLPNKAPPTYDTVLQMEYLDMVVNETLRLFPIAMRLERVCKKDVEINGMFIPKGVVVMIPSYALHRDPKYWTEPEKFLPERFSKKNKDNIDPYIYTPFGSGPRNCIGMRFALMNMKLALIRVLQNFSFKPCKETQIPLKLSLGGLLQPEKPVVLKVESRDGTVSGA
# Sequence of Glucocorticoid receptor (Homo sapiens) (P04150 whole entry, looked up): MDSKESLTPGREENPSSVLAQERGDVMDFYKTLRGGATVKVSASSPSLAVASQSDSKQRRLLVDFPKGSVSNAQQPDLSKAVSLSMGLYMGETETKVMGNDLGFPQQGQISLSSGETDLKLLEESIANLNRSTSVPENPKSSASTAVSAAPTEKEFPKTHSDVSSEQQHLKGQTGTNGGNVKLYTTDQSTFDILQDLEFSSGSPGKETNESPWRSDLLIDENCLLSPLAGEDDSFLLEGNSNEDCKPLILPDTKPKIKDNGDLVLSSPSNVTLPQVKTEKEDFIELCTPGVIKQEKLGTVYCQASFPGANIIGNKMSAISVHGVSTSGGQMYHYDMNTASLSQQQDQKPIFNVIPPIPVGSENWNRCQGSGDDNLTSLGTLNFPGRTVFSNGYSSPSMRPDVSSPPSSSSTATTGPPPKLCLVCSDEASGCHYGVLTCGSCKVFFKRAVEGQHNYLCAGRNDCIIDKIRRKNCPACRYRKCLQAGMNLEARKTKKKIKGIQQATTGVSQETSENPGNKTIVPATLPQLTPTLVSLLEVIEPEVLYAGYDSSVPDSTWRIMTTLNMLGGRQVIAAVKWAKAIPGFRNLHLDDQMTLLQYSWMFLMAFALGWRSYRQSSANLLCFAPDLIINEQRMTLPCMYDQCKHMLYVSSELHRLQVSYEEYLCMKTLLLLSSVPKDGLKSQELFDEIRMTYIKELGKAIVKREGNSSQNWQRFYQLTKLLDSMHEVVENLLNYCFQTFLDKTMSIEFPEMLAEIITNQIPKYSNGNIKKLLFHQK
# Sequence of ATP-dependent 6-phosphofructokinase (Trypanosoma brucei brucei) (O15648 whole entry, looked up): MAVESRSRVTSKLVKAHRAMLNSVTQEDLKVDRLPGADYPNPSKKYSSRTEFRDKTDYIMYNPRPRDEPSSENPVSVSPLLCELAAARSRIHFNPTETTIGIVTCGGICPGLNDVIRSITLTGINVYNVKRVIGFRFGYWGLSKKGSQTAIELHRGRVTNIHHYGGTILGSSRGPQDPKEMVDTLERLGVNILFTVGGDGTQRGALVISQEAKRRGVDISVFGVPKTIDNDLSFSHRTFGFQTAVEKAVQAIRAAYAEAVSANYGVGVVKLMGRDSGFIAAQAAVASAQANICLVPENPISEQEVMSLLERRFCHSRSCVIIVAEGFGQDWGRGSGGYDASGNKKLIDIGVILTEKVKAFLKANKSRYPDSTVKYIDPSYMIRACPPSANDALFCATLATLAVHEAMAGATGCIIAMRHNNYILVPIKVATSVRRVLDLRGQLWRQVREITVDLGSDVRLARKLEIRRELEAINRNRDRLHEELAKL
compound,measurement,setting,value
NCCC(=O)N[C@@H](Cc1cnc[nH]1)C(=O)O,Potency,[1],inactive
same,Potency,[2],inactive
same,Potency,[3],inactive
same,Potency,[4],inactive
Nc1ncn([C@H]2O[C@@H](CO)[C@@H](O)[C@@H]2O)c(=O)n1,Potency,[5],> 20.6 µM (inactive)
CC1(C)S[C@@H]2[C@H](NC(=O)[C@@H](N)c3ccccc3)C(=O)N2[C@H]1C(=O)O[C@H]1OC(=O)c2ccccc21,Potency,[1],inactive
same,Potency,[3],1.58 µM (active)
same,Potency,[6],inactive
same,Potency,[7],inactive
same,Potency,7G8,inactive
same,Potency,ATS95,inactive
same,Potency,CP203,inactive
same,Potency,CP215,inactive
same,Potency,CP260,inactive
same,Potency,CP266,inactive
same,Potency,ICS,inactive
same,Potency,P94_40,inactive
same,Potency,W2,inactive
COc1ccc(-c2cc(=O)c3c(O)cc(O)cc3o2)cc1,Potency,[5],> 20.6 µM (inactive)
same,Potency,[3],2.51 µM (active) and 7.94 µM (active) and 3.16 µM (active)
same,Potency,[6],inactive
same,Potency,[8],inactive
same,Potency,[9],inactive
C[C@@](N)(C(=O)O)c1cccc(CC(=O)O)c1,Potency,[5],> 46 µM (inactive)
Cc1ccnc(N)c1,Potency,[1],inactive
same,Potency,[5],> 46 µM (inactive)
C=C(C)[C@H]1CC[C@]2(C(=O)O)CC[C@]3(C)[C@@H](CC[C@H]4[C@@]5(C)CC[C@@H](O)C(C)(C)[C@@H]5CC[C@@]43C)[C@H]12,Potency,[1],inactive
same,Potency,[5],> 20.6 µM (inactive)
CCO[C@H]1O[C@@H]([C@H](COCc2ccccc2)OCc2ccccc2)[C@@H](OCc2ccccc2)[C@H]1O,Potency,[5],> 20.6 µM (inactive)
same,Potency,ATS95,inactive
same,Potency,CP203,inactive
same,Potency,CP260,inactive
O=c1cc(-c2cccc(O)c2)oc2cc(O)ccc12,Potency,[5],> 46 µM (inactive)
same,Potency,[2],25.1 µM (active)
same,Potency,[3],12.6 µM (active)
same,Potency,[6],inactive
same,Potency,[4],inactive
CCN(CC)[C@@H](C)CN1c2ccccc2Sc2ccccc21,Potency,[1],0.501 µM (active)
same,Potency,[5],> 20.6 µM (inactive)
same,Potency,[4],158 nM (active)
same,outcome,[10],inactive
same,Potency,[7],inactive
same,Potency,CP215,inactive
same,Potency,CP266,inactive
C=C(C)[C@H]1CC[C@]2(CO)CC[C@]3(C)[C@@H](CC[C@H]4[C@@]5(C)CC[C@@H](O)C(C)(C)[C@@H]5CC[C@@]43C)[C@H]12,Potency,[1],inactive
same,Potency,[5],> 20.6 µM (inactive)
CO[C@@H]1CC[C@@]2(C)[C@@H](CC[C@@]3(C)[C@H]2CC=C2[C@H]4CC(C)(C)[C@H](O)[C@@H](OC(C)=O)[C@]4(CO)[C@H](O)C[C@]23C)[C@@]1(C)CO (tested in a mixture with another compound),Potency,[1],inactive
same,Potency,[5],> 20.6 µM (inactive)
C1CCC(C(C[C@@H]2CCCCN2)C2CCCCC2)CC1,Potency,[1],6.31 µM (active)
same,Potency,[5],> 20.6 µM (inactive)
same,Potency,[4],501 nM (active)
CC=C(/C(=C/C)c1ccc(O)cc1)c1ccc(O)cc1,Potency,[1],15.8 µM (active)
same,Potency,[5],> 20.6 µM (inactive)
same,Potency,[2],0.794 µM (active)
same,Potency,[6],inactive
same,outcome,[10],inactive
same,Potency,[7],inactive
same,Potency,7G8,inactive
same,Potency,ATS95,inactive
same,Potency,CP203,inactive
same,Potency,CP215,inactive
same,Potency,CP260,inactive
same,Potency,CP266,inactive
same,Potency,ICS,inactive
same,Potency,P94_40,inactive
same,Potency,W2,inactive
FC(F)(F)c1ccccc1-c1ccc2ncnc(NC3CCNCC3)c2c1,Potency,[1],20 µM (active)
same,"activity change, negative = inhibition",[2],12.9% [at 2.29 µM] (inactive)
same,Potency,[8],inactive
same,Potency,[9],inactive
C[C@@H](CN1c2ccccc2Sc2ccccc21)N(C)C,Potency,[4],2 µM (active) and 316 nM (active)
CO[C@]1(NC(=O)[C@H](C(=O)O)c2ccc(O)cc2)C(=O)N2C(C(=O)O)=C(CSc3nnnn3C)CO[C@H]21,Potency,[1],inactive
same,Potency,[5],> 20.6 µM (inactive)
same,outcome,[10],inactive
same,Potency,[7],inactive
same,Potency,7G8,inactive
same,Potency,ATS95,inactive
same,Potency,CP203,inactive
same,Potency,CP215,inactive
same,Potency,CP260,inactive
same,Potency,CP266,inactive
same,Potency,ICS,inactive
same,Potency,P94_40,inactive
same,Potency,W2,inactive
Cc1cc2ccc(=O)oc2cc1OC[C@@H](O)C(C)(C)O,Potency,[1],39.8 µM (active)
same,Potency,[5],> 46 µM (inactive)
same,Potency,[2],inactive
same,Potency,[3],inactive
same,Potency,[4],inactive
C[C@@H]1O[C@H](O[C@@H]2[C@H](C)O[C@H](O[C@@H]3[C@H](C)O[C@H](O[C@H]4CC[C@]5(C)[C@@H](CC[C@@H]6[C@H]5C[C@@H](O)[C@]5(C)[C@@H](C7=CC(=O)OC7)CC[C@]65O)C4)C[C@@H]3O)C[C@@H]2O)C[C@H](O)[C@@H]1O,Potency,[5],> 20.6 µM (inactive)
O=C(OC[C@@H](O)CO)c1ccccc1Nc1ccnc2cc(Cl)ccc12,outcome,[10],inactive
same,Potency,7G8,3.98 µM (active)
same,Potency,ATS95,inactive
same,Potency,CP203,inactive
same,Potency,CP215,inactive
same,Potency,CP260,inactive
same,Potency,CP266,inactive
same,Potency,P94_40,inactive
O=C1C=CC(=O)c2c1ccc1c2ccc2ccccc21,Potency,[1],0.794 µM (active)
same,Potency,[5],> 20.6 µM (inactive)
CCC(C)(C)C(=O)O[C@@H]1C[C@H](C)C=C2C=C[C@H](C)[C@@H](CC[C@H]3C[C@@H](O)CC(=O)O3)[C@H]21,Potency,[5],> 20.6 µM (inactive)
same,outcome,[10],inactive
same,Potency,[7],inactive
same,Potency,ATS95,inactive
same,Potency,CP203,inactive
same,Potency,CP215,inactive
same,Potency,CP260,inactive
same,Potency,CP266,inactive
O=C(O)[C@@H]1[C@@H]2C[C@H]3c4[nH]c5ccccc5c4CCN3C[C@@H]2CC[C@@H]1O,Potency,[1],12.6 µM (active) and inactive
same,Potency,[5],> 20.6 µM (inactive) and > 46 µM (inactive)
same,Potency,CP203,inactive
C/C(=C\CNc1ncnc2nc[nH]c12)CO,Potency,[5],> 46 µM (inactive)
same,Potency,[2],inactive
same,Potency,[3],inactive
same,Potency,[4],inactive
COC(=O)[C@@H]1[C@@H]2C[C@H]3c4[nH]c5cc(OC)ccc5c4CCN3C[C@@H]2C[C@H](OC(=O)/C=C\c2cc(OC)c(OC)c(OC)c2)[C@H]1OC,Potency,[5],> 20.6 µM (inactive)
same,outcome,[10],inactive
same,Potency,7G8,3.16 µM (active)
same,Potency,CP266,inactive
same,Potency,ICS,4.47 µM (active)
same,Potency,W2,1.81 µM (active)
COc1cccc(-c2nc(NCCc3c[nH]c4ccc(OC)cc34)c3ccccc3n2)c1,Potency,[1],1.58 µM (active)
same,Potency,[2],0.794 µM (active)
same,Potency,[3],2 µM (active)
same,Potency,[6],inactive
same,Potency,[8],inactive
same,Potency,[9],inactive
Nc1ncnc2c1nc(Br)n2[C@H]1O[C@H]2COP(=O)(O)O[C@H]2[C@@H]1O,Potency,[5],> 46 µM (inactive)
